Assay results reported in PubChem BioAssay (EPA / NIEHS).
Results filed as inconclusive are left out. A structure can be active in one record and inactive in another. Active and inactive are the calls of the source. Rule for the calls, unless noted: active = hit-call score of the fitted dose curve at least 0.9, where 1 is the maximum; inactive = score below 0.9.

What was measured:
[1] = CCTE_Shafer_MEA_acute_per_burst_spike_number_mean: CCTE's Neural Acute Assay for Average Number of Spikes Per Burst, Shafer Lab (AID 2284015);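 note: hits are decreases in mean spikes per burst versus baseline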
In short: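 Rat primary cortical neurons on 48-well MEAs (DIV 13 or 15) were treated with 0.03-40 uM compound at 37 C. Mean spikes per burst over 40 min were recorded before and after exposure and expressed as percent change from baseline, relative to DMSO.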

[2] = CCTE_Shafer_MEA_acute_interburst_interval_mean: CCTE's Neural Acute Assay for Mean Interburst Interval, Shafer Lab (AID 2284016);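 note: percent change of mean interburst interval versus each well's own pre-dose baseline; curves fitted for decrease in interburst interval relative to DMSO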
In short: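 Rat primary cortical neurons on 48-well MEAs at DIV 13 or 15 were exposed acutely to 0.03-40 uM. Spikes detected at 8x rms noise, 37 C. Mean interburst interval from 40 min recordings expressed as percent change from 40 min pre-treatment baseline.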

[3] = CCTE_Shafer_MEA_acute_burst_percentage_mean: CCTE's Neural Acute Assay for Percentage of Spikes in a Burst, Shafer Lab (AID 2284017);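 for AC50: curve fitted for loss of signal so potency reflects decreased burst percentage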
In short: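 Primary rat cortical neurons on 48-well MEA plates, treated on DIV 13 or 15 at 0.03-40 uM. Spikes detected at 8x rms noise at 37C; percent change from 40-min baseline to 40-min post-dose recording, fitted versus DMSO.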

[4] = CCTE_Shafer_MEA_acute_burst_percentage_std: CCTE's Neural Acute Assay for Standard Deviation of Burst Percentage, Shafer Lab (AID 2284018);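 note: fitted in the negative direction so actives lower burst percentage SD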
In short: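 Value is percent change from baseline in the across-electrode SD of spikes-in-bursts percentage, wells with >/= 10 active electrodes. Acute 40-min exposure to 0.03-40 uM on DIV 13 or 15 rat cortical cultures, recorded at 37 C after 40-min baseline.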

[5] = CCTE_Shafer_MEA_acute_per_network_burst_spike_number_mean: CCTE's Neural Acute Assay for Average Number of Spikes in a Network Burst, Shafer Lab (AID 2284019);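 for AC50: curve fitted for loss of signal so actives reduce spikes per network burst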
In short: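 Percent change from baseline in mean spikes per network burst, spikes detected at 8x rms noise. Each compound at 0.03-40 uM in at least three wells of rat cortical cultures, recorded 40 min before and 40 min during exposure.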

[6] = CCTE_Shafer_MEA_acute_per_network_burst_spike_number_std: CCTE's Neural Acute Assay for Standard Deviation of Number of Spikes in a Network Burst, Shafer Lab (AID 2284020);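 note: fitted for decrease in spike-number SD versus DMSO so actives lower it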
In short: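 Endpoint: percent change from 40 min baseline in standard deviation of spikes per network burst, after 40 min compound exposure (0.03-40 uM, 37 C). Cortical rat neurons on MEA at DIV 13 or 15; spikes detected at 8x rms noise, 300-5000 Hz band-pass.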

[7] = CCTE_Shafer_MEA_acute_network_burst_percentage: CCTE's Neural Acute Assay for Percentage of Network Bursts, Shafer Lab (AID 2284022);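 note: curves fitted for loss so actives lower network burst percentage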
In short: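 On DIV 13 or 15, at least three wells of rat cortical neurons per compound are dosed at 0.03-40 uM. Spontaneous firing is detected at 8x rms noise for 40 min before and after dosing at 37 C. The percent change in network-burst spike share is reported.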

[8] = CCTE_Shafer_MEA_acute_cross_correlation_HWHM: CCTE's Neural Acute Assay for Cross Correlation at Half Width at Half Maximum, Shafer Lab (AID 2284026);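 note: percent change per well from pre-dose baseline in spike cross-correlogram half width; hits are a decrease in cross-correlogram half width relative to DMSO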;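 for outcome: spontaneous network firing of rat primary cortical neurons on multiwell microelectrode arrays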
In short: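 Percent change in cross-correlogram half width at half maximum, narrower meaning more synchrony, was derived per well from paired 40-min recordings before and during exposure to 0.03-40 uM compound in rat cortical cultures at 37 C.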

[9] = CCTE_Shafer_MEA_acute_synchrony_index: CCTE's Neural Acute Assay for Synchrony, Shafer Lab (AID 2284027);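 note: network synchrony index of spontaneous spiking in primary rat cortical neurons on MEAs; fitted for loss of signal so actives lower synchrony relative to DMSO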
In short: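 Acute exposure of rat primary cortical neurons (DIV 13 or 15) at 0.03-40 uM. Synchrony index, 40 min before vs after, as % change relative to DMSO control.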

[10] = CCTE_Deisenroth_AIME_384WELL_CTox_Active: Cytotoxicity Assessment (CTOX) in CCTE's 384-well Estrogen Receptor Transactivation Assay with AIME metabolic competence (metabolism positive), Deisenroth Lab (AID 2284037; active = hit-call score of the fitted dose curve at least 0.9, where 1 is the maximum;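 note: chemicals first conditioned 2 h by alginate-bound induced rat liver S9 before cells; activity means signal loss indicating cell death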)
In short: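 Cytotoxicity in VM7Luc4E2 breast cells, 24 hour, measured as protease-substrate fluorescence loss, after 2-hour metabolic conditioning with induced rat hepatic S9 in alginate microspheres. Concentrations 0.002 - 200 uM, 10 points, bidirectional fitting.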

[11] = target: Estrogen receptor (Homo sapiens) (UniProt P03372); assay: CCTE_Deisenroth_AIME_384WELL_LUC_Inactive: CCTE's 384-well Estrogen Receptor Transactivation Assay without AIME metabolic competence (ERTA luciferase; metabolism negative), Deisenroth Lab (AID 2284038; active = hit-call score of the fitted dose curve at least 0.9, where 1 is the maximum;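 note: VM7Luc4E2 breast cells given medium preincubated 2 h with S9-free microspheres; hits raise estrogen receptor luciferase signal so potencies reflect agonists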)
In short: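 Metabolism-negative mode: AIME lids stamped in alginate-water, no hepatic S9. 2 h chemical incubation → medium onto VM7Luc4E2 ERTA, 24 h. Readout luciferase luminescence; gain-of-signal fit vs 17beta-estradiol. Conc. 0.002 - 200 uM.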

[12] = CCTE_Deisenroth_AIME_384WELL_CTox_Inactive: Cytotoxicity Assessment (CTOX) in CCTE's 384-well Estrogen Receptor Transactivation Assay without AIME metabolic competence (metabolism negative), Deisenroth Lab (AID 2284039; active = hit-call score of the fitted dose curve at least 0.9, where 1 is the maximum;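 note: cell viability via live-cell protease substrate cleaved to fluorescent probe; cells exposed 24 h to medium preincubated 2 h with alginate-water beads without S9; loss of fluorescence signal means loss of viability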)
In short: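 VM7Luc4E2 cells, metabolism-negative arm: test chemicals (0.002–200 uM, 10 points) pre-incubated 2 h with alginate-water microspheres, then medium transferred to cells for 24 h. Viability read as protease-substrate cleavage to fluorescent probe; loss-of-signal, bidirectional fitting.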

[13] = target: Estrogen receptor (Homo sapiens) (UniProt P03372); assay: CCTE_Deisenroth_AIME_384WELL_LUC_Shift: CCTE's 384-well Estrogen Receptor Transactivation Assay with AIME metabolic competence data shift (ERTA luciferase; difference in metabolism positive and negative), Deisenroth Lab (AID 2284041);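 note: shift is response with S9 minus without S9 so positive means metabolism raised ER signal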
In short: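 Test chemicals (0.002–200 uM, 10-point) were pre-incubated 2 h with alginate microspheres containing phenobarbital/beta-naphthoflavone-induced male Sprague Dawley rat liver S9 or water, then medium was transferred to VM7Luc4E2 cells for 24 h luciferase readout; shift = S9-positive minus S9-negative normalized response.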

[14] = CCTE_Shafer_MEA_dev_firing_rate_mean: CCTE's Neural Network Formation Assay for Mean Firing Rate, Shafer Lab (AID 2284031)
In short: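 Extracellular spike frequency, AUC over DIV 5–12 recordings, in rat cortical neuron MEA cultures dosed from plating; loss direction vs DMSO.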

[15] = CCTE_Shafer_MEA_dev_per_burst_spike_percent: CCTE's Neural Network Formation Assay for Percent of Spikes in a Burst, Shafer Lab (AID 2284032);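 for AC50: fitted as a decrease in burst spike percentage below DMSO baseline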
In short: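 Value is trapezoidal AUC over recordings on days 5, 7, 9 and 12 of the well-mean fraction of spikes falling in single-electrode bursts; rat cortical cultures exposed continuously from plating, treatment renewed DIV 5 and 9, fitted downward against DMSO.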

[16] = CCTE_Shafer_MEA_dev_active_electrodes_number: CCTE's Neural Network Formation Assay for Number of Active Electrodes, Shafer Lab (AID 2284040; active = hit-call score of the fitted dose curve at least 0.9, where 1 is the maximum;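 for AC50: potency for loss of active electrodes versus DMSO so lower counts are hits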)
In short: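 Developing rat cortical networks on MEAs, exposed DIV 0–12. Value is the AUC of active-electrode counts (≥5 spikes/min) from days 5, 7, 9, 12, relative to DMSO.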

Estrogen receptor (Homo sapiens), sequence (P03372 whole entry, looked up): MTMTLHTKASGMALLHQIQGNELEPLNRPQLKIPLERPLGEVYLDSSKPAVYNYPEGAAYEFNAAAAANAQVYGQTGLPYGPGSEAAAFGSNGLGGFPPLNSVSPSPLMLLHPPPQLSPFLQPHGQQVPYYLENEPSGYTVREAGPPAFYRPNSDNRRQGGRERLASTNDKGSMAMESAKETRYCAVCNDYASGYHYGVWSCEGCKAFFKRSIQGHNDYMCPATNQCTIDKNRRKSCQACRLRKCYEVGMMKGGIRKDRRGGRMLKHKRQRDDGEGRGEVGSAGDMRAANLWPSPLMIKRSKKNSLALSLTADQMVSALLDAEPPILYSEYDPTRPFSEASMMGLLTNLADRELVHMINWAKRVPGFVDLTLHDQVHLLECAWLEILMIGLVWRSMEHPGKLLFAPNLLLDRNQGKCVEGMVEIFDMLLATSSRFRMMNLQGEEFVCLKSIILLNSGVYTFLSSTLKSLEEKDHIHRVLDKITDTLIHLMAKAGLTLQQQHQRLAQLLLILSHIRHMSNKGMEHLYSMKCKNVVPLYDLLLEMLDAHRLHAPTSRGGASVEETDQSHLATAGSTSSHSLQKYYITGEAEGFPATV

CC(C)(C)c1cc(O)c(C(C)(C)C)cc1O
outcome [1]: inactive
AC50 [2]: 31.4 µM (active)
outcome [3]: inactive
outcome [4]: inactive
AC50 [5]: 4.33 µM (active)
AC50 [6]: 30.7 µM (active)
outcome [7]: inactive
AC50 [8]: 31.7 µM (active)
outcome [9]: inactive

NS(=O)(=O)c1cc2c(cc1Cl)NCNS2(=O)=O
outcome [1]: inactive
outcome [2]: inactive
outcome [3]: inactive
outcome [4]: inactive
outcome [5]: inactive
outcome [6]: inactive
outcome [7]: inactive
outcome [8]: inactive
outcome [9]: inactive

Cc1ccc(C)c(O)c1C
outcome [1]: inactive
outcome [2]: inactive
AC50 [3]: 32.4 µM (active)
AC50 [4]: 29.3 µM (active)
outcome [5]: inactive
outcome [6]: inactive
outcome [7]: inactive
AC50 [8]: 33.9 µM (active)
AC50 [9]: 31.6 µM (active)
outcome [10]: inactive
outcome [11]: inactive
outcome [12]: inactive
outcome [13]: inactive

Nc1ccccc1N
outcome [1]: inactive
outcome [2]: inactive
outcome [3]: inactive
outcome [4]: inactive
outcome [5]: inactive
outcome [6]: inactive
outcome [7]: inactive
outcome [8]: inactive
outcome [9]: inactive

CNCc1cc(F)ccc1Oc1ccc(Cl)c(Cl)c1
AC50 [1]: 31.5 µM (active)
outcome [2]: inactive
outcome [3]: inactive
outcome [4]: inactive
AC50 [5]: 32.6 µM (active)
AC50 [6]: 31.7 µM (active)
outcome [7]: inactive
outcome [8]: inactive
outcome [9]: inactive
outcome [10]: inactive
AC50 [12]: 19.8 µM (active)
outcome [13]: inactive

O=C(O)CCCCC(=O)O
outcome [1]: inactive
outcome [2]: inactive
outcome [3]: inactive
outcome [4]: inactive
outcome [5]: inactive
outcome [6]: inactive
outcome [7]: inactive
outcome [8]: inactive
outcome [9]: inactive

COc1ccc2c(c1)c(CC(=O)O)c(C)n2C(=O)c1ccc(Cl)cc1
outcome [1]: inactive
outcome [2]: inactive
outcome [3]: inactive
outcome [4]: inactive
outcome [5]: inactive
outcome [6]: inactive
outcome [7]: inactive
outcome [8]: inactive
outcome [9]: inactive

CCOC(=O)C(C)(C)Oc1ccc(Cl)cc1
outcome [1]: inactive
outcome [2]: inactive
outcome [3]: inactive
outcome [4]: inactive
outcome [5]: inactive
outcome [6]: inactive
outcome [7]: inactive
outcome [8]: inactive
outcome [9]: inactive

CCCc1cc(=O)[nH]c(=S)[nH]1
outcome [1]: inactive
outcome [2]: inactive
outcome [3]: inactive
outcome [4]: inactive
outcome [5]: inactive
outcome [6]: inactive
outcome [7]: inactive
outcome [8]: inactive
outcome [9]: inactive
outcome [14]: inactive
AC50 [15]: 22.9 µM (active)
outcome [15]: inactive
outcome [10]: inactive
outcome [11]: inactive
outcome [12]: inactive
AC50 [16]: 22.9 µM (active)
outcome [16]: inactive
outcome [13]: inactive
